# Assay results from PubChem BioAssay AID1159580 (chemical genetic matrix, 2015).
# About 2,000 (36%) of roughly 5,500 compounds were called active. Inconclusive results (about 18%) are left out. The list shows a part of the results. Unmarked numbers belong to inactive results. Cut-off read from the data, not from the text of the source: active = normalized growth mostly below about 0.91 (no sharp cut-off); inconclusive = no clear call, values can overlap the other calls; inactive = mostly above about 0.92.
# Assay: chemical genetic growth profiling, strain panel (AID 1159580);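 note: tested at 20 µM; growth read once vehicle control cultures reached saturation at 30 °C; 1 = growth at the plate median or of vehicle wells; lower values mean less growth of the strain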
# Settings: growth OD
structure (smiles),measurement,setting,value
O[C@H]1C=C2CCN3Cc4cc5c(cc4C(C23)[C@@H]1O)OCO5 (stereo partly specified),normalized growth,"S. cerevisiae deletion strains, locus YBR021W, strain FUR4, hits give low values",1.05
same,normalized growth,"S. cerevisiae deletion strains, locus YBR229C, strain ROT2, hits give low values",0.665 (active)
same,normalized growth,"S. cerevisiae deletion strains, locus YCL029C, strain bik1, hits give low values",0.331 (active)
same,normalized growth,"S. cerevisiae deletion strains, locus YDL035C, strain GPR1, hits give low values",0.434 (active)
same,normalized growth,"S. cerevisiae deletion strains, locus YDL074C, strain BRE1, hits give low values",0.485 (active)
same,normalized growth,"S. cerevisiae deletion strains, locus YDL101C, strain DUN1, hits give low values",0.575 (active)
same,normalized growth,"S. cerevisiae deletion strains, locus YDL185W, strain tfp1, hits give low values",0.965
same,normalized growth,"S. cerevisiae deletion strains, locus YDL192W, strain arf1, hits give low values",0.591 (active)
same,normalized growth,"S. cerevisiae deletion strains, locus YDR101C, strain arx1, hits give low values",0.272 (active)
same,normalized growth,"S. cerevisiae deletion strains, locus YDR162C, strain NBP2, hits give low values",0.566 (active)
same,normalized growth,"S. cerevisiae deletion strains, locus YDR318W, strain mcm21, hits give low values",0.466 (active)
same,normalized growth,"S. cerevisiae deletion strains, locus YDR388W, hits give low values",0.514 (active)
same,normalized growth,"S. cerevisiae deletion strains, locus YDR502C, strain sam2, hits give low values",0.412 (active)
same,normalized growth,"S. cerevisiae deletion strains, locus YEL061C, strain CIN8, hits give low values",0.737 (active)
same,normalized growth,"S. cerevisiae deletion strains, locus YER110C, hits give low values",0.573 (active)
same,normalized growth,"S. cerevisiae deletion strains, locus YER155C, strain BEM2, hits give low values",0.87 (active)
same,normalized growth,"S. cerevisiae deletion strains, locus YER167W, strain BCK2, hits give low values",0.5 (active)
same,normalized growth,"S. cerevisiae deletion strains, locus YGL078C, strain dbp3, hits give low values",0.812 (active)
same,normalized growth,"S. cerevisiae deletion strains, locus YGL086W, strain mad1, hits give low values",0.541 (active)
same,normalized growth,"S. cerevisiae deletion strains, locus YGL248W, strain PDE1, hits give low values",0.398 (active)
same,normalized growth,"S. cerevisiae deletion strains, locus YGR078C, strain PAC10, hits give low values",0.615 (active)
same,normalized growth,"S. cerevisiae deletion strains, locus YGR135W, strain pre9, hits give low values",0.459 (active)
same,normalized growth,"S. cerevisiae deletion strains, locus YGR252W, strain gcn5, hits give low values",0.636 (active)
same,normalized growth,"S. cerevisiae deletion strains, locus YHR079C, strain IRE1 (second series), hits give low values",0.38 (active)
same,normalized growth,"S. cerevisiae deletion strains, locus YHR094C, strain hxt1, hits give low values",0.478 (active)
same,normalized growth,"S. cerevisiae deletion strains, locus YHR129C, strain ARP1, hits give low values",0.613 (active)
same,normalized growth,"S. cerevisiae deletion strains, locus YHR200W, strain rpn10, hits give low values",0.549 (active)
same,normalized growth,"S. cerevisiae deletion strains, locus YIL066C, strain RNR3, hits give low values",0.678 (active)
same,normalized growth,"S. cerevisiae deletion strains, locus YIL073C, strain SPO22, hits give low values",0.402 (active)
same,normalized growth,"S. cerevisiae deletion strains, locus YIL125W, strain kgd1, hits give low values",0.857 (active)
same,normalized growth,"S. cerevisiae deletion strains, locus YIR030C, strain dcg1, hits give low values",0.558 (active)
same,normalized growth,"S. cerevisiae deletion strains, locus YJL095W, strain BCK1, hits give low values",0.448 (active)
same,normalized growth,"S. cerevisiae deletion strains, locus YJL134W, strain LCB3, hits give low values",0.757 (active)
same,normalized growth,"S. cerevisiae deletion strains, locus YJL168C, strain set2, hits give low values",0.837 (active)
same,normalized growth,"S. cerevisiae deletion strains, locus YJL187C, strain SWE1 (second series), hits give low values",0.373 (active)
same,normalized growth,"S. cerevisiae deletion strains, locus YJR075W, strain HOC1, hits give low values",0.53 (active)
same,normalized growth,"S. cerevisiae deletion strains, locus YKL009W, strain mrt4, hits give low values",0.858 (active)
same,normalized growth,"S. cerevisiae deletion strains, locus YKL068W, hits give low values",0.953
same,normalized growth,"S. cerevisiae deletion strains, locus YKL085W, strain MDH1 (second series), hits give low values",0.897 (active)
same,normalized growth,"S. cerevisiae deletion strains, locus YKL085W, strain MDH1, hits give low values",0.897 (active)
same,normalized growth,"S. cerevisiae deletion strains, locus YKL190W, strain CNB1, hits give low values",0.659 (active)
same,normalized growth,"S. cerevisiae deletion strains, locus YKR001C, strain vps1, hits give low values",0.558 (active)
same,normalized growth,"S. cerevisiae deletion strains, locus YLR039C, strain RIC1, hits give low values",1.08
same,normalized growth,"S. cerevisiae deletion strains, locus YLR058C, strain SHM2, hits give low values",0.395 (active)
same,normalized growth,"S. cerevisiae deletion strains, locus YLR102C, strain apc9, hits give low values",0.49 (active)
same,normalized growth,"S. cerevisiae deletion strains, locus YLR268W, strain sec22, hits give low values",0.454 (active)
same,normalized growth,"S. cerevisiae deletion strains, locus YLR330W, strain CHS5, hits give low values",0.656 (active)
same,normalized growth,"S. cerevisiae deletion strains, locus YLR342W, strain FKS1 (second series), hits give low values",0.483 (active)
same,normalized growth,"S. cerevisiae deletion strains, locus YLR371W, strain rom2, hits give low values",0.55 (active)
same,normalized growth,"S. cerevisiae deletion strains, locus YLR418C, strain cdc73, hits give low values",0.707 (active)
same,normalized growth,"S. cerevisiae deletion strains, locus YML016C, strain PPZ1, hits give low values",0.632 (active)
same,normalized growth,"S. cerevisiae deletion strains, locus YML032C, strain rad52, hits give low values",0.367 (active)
same,normalized growth,"S. cerevisiae deletion strains, locus YML124C, strain tub3, hits give low values",0.538 (active)
same,normalized growth,"S. cerevisiae deletion strains, locus YMR078C, strain ctf18, hits give low values",0.713 (active)
same,normalized growth,"S. cerevisiae deletion strains, locus YMR223W, strain ubp8, hits give low values",0.33 (active)
same,normalized growth,"S. cerevisiae deletion strains, locus YMR307W, strain GAS1, hits give low values",1.35
same,normalized growth,"S. cerevisiae deletion strains, locus YNL067W, strain RPL9B, hits give low values",0.495 (active)
same,normalized growth,"S. cerevisiae deletion strains, locus YNL128W, strain TEP1, hits give low values",0.466 (active)
same,normalized growth,"S. cerevisiae deletion strains, locus YNL233W, strain BNI4, hits give low values",0.557 (active)
same,normalized growth,"S. cerevisiae deletion strains, locus YNL250W, strain rad50, hits give low values",0.852 (active)
same,normalized growth,"S. cerevisiae deletion strains, locus YNL271C, strain bni1, hits give low values",0.908 (active)
same,normalized growth,"S. cerevisiae deletion strains, locus YNL298W, strain CLA4, hits give low values",0.931
same,normalized growth,"S. cerevisiae deletion strains, locus YNL307C, strain MCK1, hits give low values",0.694 (active)
same,normalized growth,"S. cerevisiae deletion strains, locus YNR052C, strain pop2, hits give low values",0.605 (active)
same,normalized growth,"S. cerevisiae deletion strains, locus YOL006C, strain TOP1, hits give low values",0.726
same,normalized growth,"S. cerevisiae deletion strains, locus YOL012C, strain htz1",2.41 [resistant] (active)
same,normalized growth,"S. cerevisiae deletion strains, locus YOL147C, strain pex11, hits give low values",0.498 (active)
same,normalized growth,"S. cerevisiae deletion strains, locus YOR061W, strain CKA2, hits give low values",0.565 (active)
same,normalized growth,"S. cerevisiae deletion strains, locus YOR069W, strain VPS5, hits give low values",0.657 (active)
same,normalized growth,"S. cerevisiae deletion strains, locus YOR136W, strain idh2, hits give low values",0.731 (active)
same,normalized growth,"S. cerevisiae deletion strains, locus YOR144C, strain elg1, hits give low values",0.47 (active)
same,normalized growth,"S. cerevisiae deletion strains, locus YOR184W, strain ser1, hits give low values",0.545 (active)
same,normalized growth,"S. cerevisiae deletion strains, locus YOR316C, strain cot1, hits give low values",0.599 (active)
same,normalized growth,"S. cerevisiae deletion strains, locus YPL055C, strain LGE1, hits give low values",0.627 (active)
same,normalized growth,"S. cerevisiae deletion strains, locus YPL241C, strain CIN2, hits give low values",0.74 (active)
same,normalized growth,"S. cerevisiae deletion strains, locus YPR119W, strain clb2, hits give low values",0.715 (active)
same,normalized growth,"S. cerevisiae deletion strains, locus YPR141C, strain kar3, hits give low values",0.976
same,normalized growth,"S. cerevisiae deletion strains, locus YPR163C, strain tif3, hits give low values",0.931
same,normalized growth,"S. cerevisiae deletion strains, locus YPR167C, strain met16, hits give low values",0.523 (active)
same,normalized growth,"S. cerevisiae deletion strains, strain wtn01, hits give low values",0.449 (active)
same,normalized growth,"S. cerevisiae strains, strain wild type, hits give low values",0.448 (active)
